# Assay outcomes from PubChem BioAssay.
# GALK inhibitor = qHTS Assay for Inhibitors of Human Galactokinase (GALK) | P51570 | Purified GALK, Kinase-Glo residual ATP luminescence | Potency, µM (doses to about 57.5 µM), usual class: inhibitors | actives 0.007% (n = 270,000)
#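 5 nM enzyme, 35 uM ATP, 100 uM galactose, 20 mM HEPES pH8.0, 5 mM MgCl2; 1 h RT; residual ATP by Kinase-Glo Plus luminescence, qHTS format.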
# RXFP1 agonist = qHTS Assay for Agonists of the Relaxin Receptor RXFP1. Potency, µM (series often up to 57.5 µM), usual class: activators. HEK293T-RXFP1 cAMP TR-FRET, 30 min; response scale: percent of porcine relaxin response, buffer zero. actives 0.3% (n = 370,000); also: nearly all actives have a fitted effect of over 60% in size
#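 cAMP rise read by TR-FRET after 30 min, 37C compound exposure (up to 58 uM) in RXFP1-transfected HEK293 cells with Ro 20174 present. EC50 from Hill-equation fits, with 29 nM porcine relaxin as 100% and buffer as basal.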
# PKM2 act = qHTS Assay for Activators of Human Muscle isoform 2 Pyruvate Kinase; Potency, µM (series often up to 57.5 µM), hits mostly activators; Pyruvate kinase PKM (Homo sapiens), P14618; AID 1631, 2009; actives 0.34% (n = 260,000); purified PKM2, Kinase-Glo ATP luminescence, activation; response scale: 0% is enzyme alone, no compound; also: nearly all actives have a fitted effect of over 55% in size
# Target sequence (P14618 whole entry, looked up, canonical isoform): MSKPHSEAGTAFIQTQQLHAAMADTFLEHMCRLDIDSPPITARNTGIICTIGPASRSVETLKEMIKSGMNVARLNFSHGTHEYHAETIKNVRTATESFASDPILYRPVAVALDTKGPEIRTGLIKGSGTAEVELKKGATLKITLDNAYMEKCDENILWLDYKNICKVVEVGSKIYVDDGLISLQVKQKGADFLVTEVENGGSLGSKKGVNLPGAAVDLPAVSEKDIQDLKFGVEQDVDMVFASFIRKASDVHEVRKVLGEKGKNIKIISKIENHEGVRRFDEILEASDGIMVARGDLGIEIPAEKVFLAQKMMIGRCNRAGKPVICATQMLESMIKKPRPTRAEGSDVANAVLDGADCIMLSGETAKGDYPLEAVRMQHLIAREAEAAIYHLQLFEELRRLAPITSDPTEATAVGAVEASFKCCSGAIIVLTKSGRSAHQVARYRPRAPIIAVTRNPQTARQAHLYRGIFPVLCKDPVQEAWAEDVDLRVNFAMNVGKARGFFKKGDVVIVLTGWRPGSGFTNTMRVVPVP
#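 Purified hPK-M2 (>95%) run at intermediate activity with 0.1 mM ADP and 0.5 mM PEP in 50 mM imidazole pH 7.2, KCl, MgCl2; 1 h room temperature. ATP formed read by Kinase-Glo luminescence; normalized to uninhibited and no-enzyme controls.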
# RXFP1 antag = qHTS Assay for Antagonists of the Relaxin Receptor RXFP1; Relaxin receptor 1 (Homo sapiens), Q9HBX9; AID 1259400, 2018; HEK293-RXFP1, relaxin-stimulated cAMP HTRF, 30 min; stronger effect = lower value; actives 0.59% (n = 350,000); activity change, negative = inhibition, % at 57.5 µM;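 active = activity change of -60% or lower, but not beyond a set lower limit; inconclusive = change between -60% and -40%, or beyond the set limit; inactive = change above -40%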
# Luc counter = Counterscreen for Luciferase (Kinase-Glo TM) Inhibition; Kinase-Glo luciferase, ATP luminescence, 8 min; Potency, µM (series often up to 38.3 µM), hits mostly inhibitors; actives 0.28% (n = 200,000); AID 1379, 2008; also: nearly all actives have a fitted effect of over 60% in size
#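 Inhibition of Kinase-Glo luciferase light generation was assessed at 10 uM ATP in pH 7.2 imidazole buffer, with luminescence measured after eight minutes at ambient temperature.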
# miR-21 reporter = qHTS Assay for Modulators of miRNAs and/orActivators of miR-21; Potency, µM (doses to about 38.3 µM), hits mostly activators; 340,000 tested, under 10 active; HeLa miR-21 FLuc reporter, luciferase, 48 h;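 also: miR-21 action dims this reporter so a rising signal means less miR-21 action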
#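 Using DMEM plus 10% FBS, HeLa miR-21-FLuc cells are incubated with test compounds (final up to about 40uM) for 48 hours; firefly luciferase signal is then imaged following reagent-mediated lysis.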
# A number is an active result; i = inactive; ? = inconclusive; nt = not tested or not shown; [ ] = remark or other dose. In the library only some 0.92% were active in any assay of this set; here they are far more common. Unless noted, calls follow the shape of the dose curve; as a rule, active = well fitted curve in the direction sought with a large enough effect; inconclusive = small, poorly fitted or top-dose-only effect, or another doubt; inactive = no such curve, though single readings can be large; an effect the other way counts as inactive or inconclusive.
SMILES,GALK inhibitor,RXFP1 agonist,PKM2 act,RXFP1 antag,Luc counter,miR-21 reporter
CCOC(=O)c1c(CSC(=N)N)n(C)c2cc(Br)c(OC(C)=O)cc12,i,i,16µM,i,nt,i
COc1ccc(CNCCC(c2ccc3c(c2)OCO3)c2ccccc2OC)cc1 (stereo not drawn),nt,i,nt,-72,nt,i
COC(=O)[C@H](Cc1ccccc1)NC(=O)O[C@@H]1C(=O)c2cc(OC)ccc2O[C@H]1c1cccc(OC)c1,nt,nt,nt,nt,i,nt
COc1ccc(C(=O)N/N=C/c2c(C)[nH]c(=O)[nH]c2=O)cc1,i,i,i,i,i,i
O=C(CSc1n[nH]c(=O)n1C1CC1)Nc1ccc(Cl)c(Cl)c1,i,i,i,i,nt,i
COC(=O)c1ccccc1S(=O)(=O)N1CCc2nc(COc3ccccc3)c3c(c2C1)CO[C@@H](C)C3,nt,nt,i[11.5 µM],nt,i[7.66 µM],nt
CCCOc1ccc(/C=N/Nc2ccccc2[N+](=O)[O-])c(O)c1,i,i,i,i,8.9µM,i
N#C/C(=C/c1ccc(N2CCOCC2)o1)c1ccc(Cl)cc1,i,i,1.26µM,i,i,i
COc1ccc(CNC(=O)C(c2ccc(C)o2)N(Cc2cccs2)C(=O)Cc2cccs2)cc1 (stereo not drawn),i,i,10µM,i,i,i[7.66 µM]
CCCC(=O)NC(c1cccs1)c1cc(Cl)c2cccnc2c1O (stereo not drawn),i,i,i,?,i,?
CCOC(=O)c1ccccc1NC(=O)Cn1c(=O)n(Cc2ccccc2)c(=O)c2c(C)c(C)sc21,i,i,i,i,i,i
C[C@H]1Cc2c(COc3ccccc3)nc3c(c2CO1)CN(C(=O)NCCc1c[nH]c2ccccc12)CC3,nt,nt,i[11.5 µM],nt,i[7.66 µM],nt
CC/C=C\C/C=C\C/C=C\C/C=C\C=C\C(O)CCCC(=O)O (stereo not drawn),nt,nt,nt,nt,i,nt
Clc1ccc(-c2cc(COc3ccc4ccccc4c3)no2)cc1,i,i,i,nt,i,i
CC(C)=NNc1nc2c(c(=O)[nH]c(=O)n2C)n1CCc1ccccc1,i,i,i,-70,i,i
CCCCCCn1c(/C=C/c2ccccc2)nc2ccccc21,nt,i,nt,i,nt,i
O=C(O)c1cn(C2CC2)c2cc(Cl)c(F)cc2c1=O,nt,nt,nt,i,nt,nt
c1coc(-c2nc(-c3ccco3)c(-c3ccco3)nc2-c2ccco2)c1,i,i,?,i,i,i
O=C(COc1ccc2ccccc2c1)NNC(=O)Nc1ccccc1F,i,i,i,i,nt,i
COc1ccc(CCC(=O)N2CCN(S(=O)(=O)c3cccs3)CC2)cc1,nt,i,nt,i,nt,nt
CC(C)OC(=O)[C@@H]1CC[C@H](C)[C@@H](CCC[C@@H]2C[C@@H](O)C[C@H](CC#N)O2)O1,nt,nt,nt,nt,i,nt
CCOC(=O)c1ccc(N2CCOCC2)c(NS(=O)(=O)c2ccc(F)cc2)c1,i,i,i,i,nt,i
Cc1ccc(N=C2NC(=O)/C(=C/C=C/c3ccco3)S2)cc1,i,i,i,-67,i,i
COc1cc(C=C2C(=O)c3ccccc3C2=O)ccc1O,i,i,i,i,nt,i
Cc1cc(C)cc(OCC(=O)N(Cc2ccco2)Cc2ccccc2Cl)c1,nt,i,nt,i,nt,i
SMILES,GALK inhibitor,RXFP1 agonist,PKM2 act,RXFP1 antag,Luc counter,miR-21 reporter
Cc1ccc(OCC(=O)N(Cc2ccco2)Cc2ccco2)cc1C,nt,i,nt,-60,nt,i
O=C(CCCN1C(=O)/C(=C/c2cccs2)SC1=S)Nc1cccc(O)c1,i,i,nt,i,nt,i
CCCCC1=CC2=C(OC(C)=O)C(=O)C(C)(OC(=O)c3ccc(Cl)nc3)C(=O)C2=CO1 (stereo not drawn),nt,nt,nt,nt,i,nt
COc1ccc(C=C2C(=O)c3ccccc3C2=O)cc1O,i,i,i,i,7.9µM,i
CC(=O)Nc1ccc(SCC(=O)N2CCN(S(=O)(=O)c3ccccc3)CC2)cc1,i,i,?,i,nt,i
COc1ccccc1NC(=O)Cn1cnc2sc(C(=O)Nc3cc(OC)c(OC)c(OC)c3)c(C)c2c1=O,i,i,nt,i,nt,i
O=C(CSc1n[nH]c(-c2cccs2)n1)N1CCCC1,nt,nt,nt,i,nt,nt
CC(C)S(=O)(=O)c1oc(-c2ccc(F)cc2)nc1S(=O)(=O)c1ccccc1,nt,i,nt,-106,nt,?
CC1=C2C(=CO[C@H](C)[C@H]2C)C(=O)C(C(=O)O)=C1O,nt,nt,nt,nt,i,nt
CCOc1ccc(S(=O)(=O)NCC(c2ccco2)S(=O)(=O)c2ccc(C)cc2)cc1 (stereo not drawn),nt,i,nt,i,nt,i
O=C1/C(=C/c2ccncc2)SC(=S)N1Cc1ccccc1,i,i,i,-98.8,nt,i
O=c1c2ccccc2sn1-c1cc(S(=O)(=O)N2CCOCC2)ccc1N1CCCC1,i,i,i,-62,i,i
Cc1cc(OC(C)C(=O)N(Cc2ccco2)Cc2ccco2)cc(C)c1Cl (stereo not drawn),nt,i,nt,-88,nt,i
CO[C@@H]1[C@@H]2OP(=O)(O)OC[C@H]2O[C@H]1n1c(Sc2ccc(Cl)cc2)nc2c(N)ncnc21,nt,nt,nt,nt,i,nt
O=C(OCc1ccccc1)N(CCCCN(CCCNCc1ccccc1)C(=O)OCc1ccccc1)CCCNCc1ccccc1,nt,nt,nt,-94,nt,nt
Nc1ccc(C(=O)N2CC3CC(CN(Cc4ccccc4)C3)C2)cc1,nt,nt,nt,i,nt,nt
Cc1cn([C@@H]2O[C@H](CO)[C@@H](O)[C@H]2F)c(=O)[nH]c1=O,nt,nt,nt,i,nt,nt
COc1ccccc1NC(=O)Cn1cnc2sc(C(=O)Nc3ccc(OC)c(OC)c3)c(C)c2c1=O,i,i,nt,-71.3,nt,i
CN1CCC(CNC(=O)c2ccc(Cc3nc4ccccc4[nH]3)cc2)CC1,nt,nt,nt,nt,i,nt
COc1cc(C2C(C#N)=C(N)Oc3c2ccc2ccccc32)ccc1OCC(=O)Nc1cccc(C)c1 (stereo not drawn),i,i,i,-78.4,i,i
Cc1oc(=O)c(NC(=O)c2cccc(Cl)c2)cc1C(=O)c1ccccc1,i,i,7.1µM,i,i,i
Cn1ncc(Cl)c1C(=O)N1CCC(Cc2ccccc2)CC1,i,i,22µM,i,nt,i
Cn1nc(C(F)(F)F)c(-c2ccc(Br)cc2)c1NC(=O)Nc1ccc(F)cc1F,nt,i,i,-60.8,nt,?
COc1ccc(OCC(=O)N2CCN(S(=O)(=O)c3ccccc3[N+](=O)[O-])CC2)cc1,i,i,7.9µM,i,i,i
